From publication PMC5540273 (PLoS ONE, 2017)

Key:
Conditions in all cases: concentration: 1 μM, replicates: in singlicate; n = 1
LOK = system: T1, LOK
T1 construct: gene STK10

LRRK2 = system: LRRK2
LTK = system: LTK
LYN = system: LYN
LZK = system: T2, LZK
T2 construct: gene MAP3K13

MAK = system: MAK
MAP3K15 = system: MAP3K15
MAP3K1 = system: MAP3K1
MAP3K2 = system: MAP3K2
MAP3K3 = system: MAP3K3
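Also: KINOMEscan kinase panel screen.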

Row | SMILES | %Inh (LOK) | %Inh (LRRK2) | %Inh (LTK) | %Inh (LYN) | %Inh (LZK) | %Inh (MAK) | %Inh (MAP3K15) | %Inh (MAP3K1) | %Inh (MAP3K2) | %Inh (MAP3K3)
1 | Nc1ncnc2c1ncn2-c1cccc(F)c1 [SKF-97560] | 0% | 31% | 0% | 0% | 13% | 0% | 0% | 16% | 3% | 5%
2 | CCc1ccc(-c2ccc3c(c2)-c2nn(C)cc2S(=O)(=O)N3C)cc1 | 2% | 0% | 0% | 0% | 0% | 0% | 0% | 0% | 0% | 0%
3 | OCCCNc1nccc(-c2c(-c3cccc(C(F)(F)F)c3)nn3cc(C(F)(F)F)ccc23)n1 [GW630813] | 0% | 0% | 4% | 0% | 43% | 16% | 0% | 0% | 0% | 0%
4 | CC(C)(C)c1ccc(C(=O)Nc2cn3cc(-c4ccccc4)ccc3n2)cc1 | 0% | 0% | 0% | 0% | 0% | 11% | 22% | 0% | 0% | 2%
5 | Nc1nccc2scc(-c3ccc4c(c3)CCN4C(=O)Cc3ccccc3)c12 [GSK2576924] | 21% | 0% | 69% | 0% | 1% | 23% | 9% | 0% | 12% | 0%
6 | CCC(=O)c1c(-c2ccccc2)c2cc(Cl)ccc2c(=O)n1Cc1cc(C(=O)NC2CC2)n(C)n1 | 19% | 3% | 16% | 0% | 31% | 32% | 11% | 9% | 10% | 12%
7 | Cc1cccc(-c2cc(-c3c[nH]nc3-c3ccccn3)ccn2)c1 [GW679395] | 0% | 10% | 4% | 0% | 12% | 33% | 0% | 5% | 6% | 0%
8 | COc1cc(Nc2ccnc3ccc(C(F)(F)F)cc23)cc(OC)c1OC [GW577382] | 18% | 27% | 0% | 25% | 30% | 12% | 3% | 4% | 0% | 0%
9 | COC(=O)c1c(-c2ccccc2)c2cc(C)ccc2c(=O)n1Cc1ccccc1 | 0% | 0% | 0% | 7% | 0% | 0% | 0% | 0% | 0% | 0%
10 | COc1ccc(-c2cc3c(C)nc(N)nc3n([C@H]3CC[C@H](OCCO)CC3)c2=O)cn1 | 9% | 0% | 9% | 0% | 0% | 0% | 0% | 0% | 0% | 0%
11 | CCC(=O)c1c(-c2ccccc2)c2cc(Cl)ccc2c(=O)n1Cc1cc(S(C)(=O)=O)n(CC(F)F)n1 | 0% | 0% | 0% | 0% | 0% | 14% | 2% | 0% | 0% | 0%
12 | Cc1cccc(-c2nc(Nc3ccc4c(cnn4C)c3)c3ccccc3n2)n1 [GW876731] | 10% | 0% | 0% | 5% | 0% | 29% | 0% | 0% | 12% | 10%
13 | Nc1n[nH]c2nnc(-c3ccccc3)c(-c3ccccc3)c12 [GW554060] | 0% | 41% | 0% | 100% | 3% | 26% | 0% | 25% | 3% | 0%
14 | FC(F)(F)c1ccc(-c2ncn(CCCN3CCOCC3)c2-c2ccncc2)cc1 [SB-217780] | 10% | 0% | 23% | 3% | 0% | 29% | 7% | 12% | 8% | 0%
15 | Nc1ncnc2c1ncn2-c1cccc2ccccc12 [SKF-97184] | 3% | 4% | 0% | 15% | 34% | 30% | 9% | 5% | 18% | 0%
16 | Cc1nn2c(=O)cc(N3CCOCC3)nc2n1Cc1cccc(Cl)c1Cl [GSK2342769] | 0% | 22% | 0% | 0% | 0% | 20% | 9% | 17% | 16% | 0%
17 | O=C(Nc1n[nH]c2nc(-c3ccccc3)c(Cl)cc12)C1CC1 [SB-734909] | 21% | 0% | 0% | 0% | 0% | 3% | 60% | 37% | 14% | 33%
18 | Cl.NS(=O)(=O)c1cccc(Nc2cc(-c3ccc(F)cc3)n[nH]2)c1 [GW824645] | 0% | 0% | 0% | 0% | 0% | 0% | 1% | 0% | 22% | 0%

Row | SMILES | %Inh (LOK) | %Inh (LRRK2) | %Inh (LTK) | %Inh (LYN) | %Inh (LZK) | %Inh (MAK) | %Inh (MAP3K15) | %Inh (MAP3K1) | %Inh (MAP3K2) | %Inh (MAP3K3)
19 | COc1cc2nccc(Nc3ccc(OCc4ccc(NC(C)=O)cc4)cc3)c2cc1OC.Cl [GW440135] | 0% | 0% | 0% | 23% | 24% | 0% | 0% | 0% | 18% | 0%
20 | Cc1cc(Nc2nc(-c3cccc(C)n3)nc3ccccc23)ccn1 [GW872411] | 0% | 0% | 0% | 0% | 0% | 0% | 0% | 0% | 0% | 0%
21 | COC(=O)c1c(-c2ccccc2)c2cc(Br)ccc2c(=O)n1Cc1ccc(S(C)(=O)=O)cc1 | 6% | 11% | 9% | 14% | 33% | 34% | 26% | 27% | 0% | 32%
22 | O=C(Nc1ccc2c(c1)OCO2)NC1CCN(c2ccnc(NCc3ccc(F)cc3)n2)CC1 [GSK1379859] | 0% | 0% | 1% | 4% | 0% | 79% | 0% | 8% | 0% | 0%
23 | COc1cccc(-n2cnc3c(N)ncnc32)c1 [SKF-97416] | 4% | 63% | 0% | 8% | 33% | 10% | 22% | 29% | 35% | 22%
24 | Cc1ccc(Oc2ccc(Nc3ncnc4cc[nH]c34)cc2C)cn1 | 1% | 0% | 0% | 0% | 40% | 25% | 38% | 0% | 4% | 30%
25 | O=c1cc(N2CCOCC2)nc2n(Cc3ccc(F)c(Cl)c3)ccn12 [GSK2297099] | 0% | 0% | 0% | 2% | 0% | 28% | 0% | 4% | 10% | 0%
26 | Nc1ncnc2c1ncn2-c1ccc(Cl)cc1 [AH2635] | 0% | 0% | 14% | 0% | 27% | 8% | 0% | 0% | 0% | 0%
27 | COc1ccc(CNC(=O)NC2CCN(c3ccnc(Nc4ccc(F)cc4)n3)C2)cc1 (centres unmarked) [GSK1379706] | 0% | 23% | 15% | 0% | 71% | 30% | 12% | 2% | 0% | 0%
28 | Cl.c1ccc(Cn2cnc3cc(Nc4ncnc5ccccc45)ccc32)cc1 [GW272142] | 0% | 0% | 0% | 0% | 22% | 0% | 0% | 5% | 0% | 0%
29 | O=C(Nc1n[nH]c2nc(-c3ccccc3)c(Br)cc12)C1CC1 [SB-708998] | 0% | 29% | 4% | 3% | 0% | 12% | 3% | 0% | 7% | 4%
30 | O=C(NCc1cccs1)c1cc(C(=O)c2c(Cl)cccc2Cl)c[nH]1 [GW823670] | 21% | 0% | 11% | 1% | 0% | 0% | 0% | 0% | 0% | 0%
31 | Nc1n[nH]c2ncc(-c3ccccc3)cc12 [SB-517081] | 0% | 0% | 0% | 0% | 0% | 17% | 0% | 6% | 15% | 0%
32 | O=C(Nc1n[nH]c2cc(-c3ccccc3F)ccc12)C1CC1 [SB-733371] | 1% | 0% | 0% | 0% | 0% | 0% | 32% | 0% | 0% | 22%
33 | CCc1nc(-c2cccc(C)c2)c(-c2ccncc2)s1 | 0% | 0% | 0% | 12% | 0% | 0% | 0% | 0% | 0% | 0%
34 | CCC(=O)c1c(-c2ccccc2)c2cc(Cl)ccc2c(=O)n1Cc1cc(S(C)(=O)=O)n(CCC(C)(C)O)n1 | 16% | 6% | 6% | 18% | 13% | 2% | 43% | 3% | 21% | 37%
35 | CN1C(=O)C(Nc2ccccc2)=C(c2ccccc2)C1=O [SB-300079] | 0% | 0% | 0% | 0% | 0% | 0% | 0% | 0% | 21% | 0%
